Only some compounds are listed: those with a hit (about 7.3% of all), similar ones and a draw of the others.
ELG1 genotox: qHTS screen for small molecules that induce genotoxicity in human embryonic kidney (HEK293T) cells expressing luciferase-tagged ELG1; HEK293T ELG1-luciferase reporter, luminescence, 16 h; Potency, µM (titrated, usually from 46 µM), for the others: top-dose activity change, positive = activation, usual class: activators; actives 1.3% (n = 330,000); AID 504466, 2011; further: % of control where 0% means no effect; nearly all actives have a fitted effect of over 60% in size
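DMSO vehicle served as control against compound-treated ELG1-luciferase HEK293T cells; exposure lasted 16 hr at 37 °C and 5% CO2, followed by ONE-Glo luminescence detection after 30 min.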
FLuc modulator: qHTS profiling assay for firefly luciferase inhibitor/activator using purifed enzyme and Km concentrations of substrates (counterscreen for miR-21 project) | purified FLuc, Km substrates, luminescence inhibition | Potency, µM (top dose mostly 57.5 µM), without a hit: at the highest dose activity change, negative = inhibition, usual class: inhibitors | actives 6.9% (n = 360,000);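 further: plate controls were vehicle for no effect and reference inhibitor for full effect; nearly all actives have a fitted effect of over 55% in size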
Target sequence (P08659 whole entry, looked up): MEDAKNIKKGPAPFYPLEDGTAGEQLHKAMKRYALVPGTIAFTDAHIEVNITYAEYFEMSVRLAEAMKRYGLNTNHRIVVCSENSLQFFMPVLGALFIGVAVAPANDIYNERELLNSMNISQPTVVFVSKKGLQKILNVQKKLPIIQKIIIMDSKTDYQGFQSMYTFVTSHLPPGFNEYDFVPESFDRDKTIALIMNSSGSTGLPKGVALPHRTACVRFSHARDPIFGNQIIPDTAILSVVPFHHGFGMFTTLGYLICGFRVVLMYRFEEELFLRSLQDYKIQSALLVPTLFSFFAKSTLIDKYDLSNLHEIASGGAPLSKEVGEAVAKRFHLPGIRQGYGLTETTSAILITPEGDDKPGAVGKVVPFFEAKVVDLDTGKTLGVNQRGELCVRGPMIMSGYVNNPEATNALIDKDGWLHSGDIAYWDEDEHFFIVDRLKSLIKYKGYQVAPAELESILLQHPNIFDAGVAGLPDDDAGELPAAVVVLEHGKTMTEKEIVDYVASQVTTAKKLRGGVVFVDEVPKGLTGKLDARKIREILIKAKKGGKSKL
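Purified P. pyralis luciferase, 10 nM final, with Km-level 10 uM D-luciferin and 10 uM ATP in 50 mM Tris acetate pH 7.5, 10 mM Mg acetate, 0.01% Tween-20, 0.05% BSA; 6-point qHTS titration about 60 µM downward; luminescence read.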
Rab9 prom act: qHTS Assay for Rab9 Promoter Activators. Huh7 Rab9 promoter-luciferase reporter, luminescence, 24 h. actives 2.8% (n = 320,000). Potency, µM (series often up to 9.22 µM), without a hit: at the highest dose activation, negative = inhibition, hits mostly activators; further: % of control where 0% means no effect; nearly all actives have a fitted effect of over 60% in size
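Huh7 cells stably carrying a Rab9 promoter-luciferase reporter, 1500 cells per well in OP-MEM I with 10% FBS, treated with compound 24 hours at 37C. Luciferase activity read by luminescence after 10 minutes with Amplite reagent.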
NPC1 promoter act: qHTS Assay for NPC1 Promoter Activators; Huh7 NPC1 promoter luciferase reporter, 24 h; Potency, µM (doses to about 9.22 µM), without a hit: at the top dose activation, usual class: activators; actives 2.4% (n = 320,000); AID 485313, 2010; further: % of control where 0% means no effect; nearly all actives have a fitted effect of over 60% in size
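Readout is luciferase luminescence, reflecting NPC1 promoter activation in stably transfected Huh7 cells after 24 h compound exposure at 37 °C in reduced-serum medium with 10% FBS.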
SMN2 splice up: qHTS Assay for Enhancers of SMN2 Splice Variant Expression. HEK293 SMN2-luciferase splicing reporter, luminescence, 30-36 h. Potency, µM (series often up to 46.1 µM), inactives show at the top dose activity change, positive = activation, actives largely listed as activators. actives 2.8% (n = 210,000); further: % of control where 0% means no effect; nearly all actives have a fitted effect of over 55% in size
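qHTS luciferase splicing reporter: luminescence rises when SMN2 exon 7 is included in transfected HEK293 cells. Compound exposure lasted 30-36 h at 37C, with 4.5 mM final sodium butyrate as control, followed by a ONE-Glo read.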
KinaseGlo FLuc: Counterscreen for Luciferase (Kinase-Glo TM) Inhibition | Kinase-Glo luciferase, ATP luminescence, 8 min | Luciferin 4-monooxygenase (Photuris pensylvanica), Q27757 | actives 0.28% (n = 200,000) | Potency, µM (doses to about 38.3 µM), without a hit: at the highest dose activity change, negative = inhibition, hits mostly inhibitors; further: on the % scale 0 is the no-effect control and ±100 the full control effect; nearly all actives have a fitted effect of over 60% in size
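Kinase-Glo luciferase light output from ATP and luciferin was measured with 10 uM ATP, within the enzyme's linear range. Buffer: 50 mM imidazole pH 7.2, 50 mM KCl, 7 mM MgCl2, 0.01% Tween 20, 0.05% BSA; luminescence read after 8 min at ambient temperature.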
Starred values were filed as active, the others as inactive; ? = inconclusive; . = no result given; [ ] = another dose, or the depositor's remark. The call rests on the fitted dose curve; in most records, active means well fitted curve in the direction sought with a large enough effect; inconclusive means small, poorly fitted or top-dose-only effect, or another doubt; inactive means no such curve, though single readings can be large; an effect the other way counts as inactive or inconclusive. Potency means the concentration at half of the fitted maximal effect.

SMILES	ELG1 genotox	FLuc modulator	Rab9 prom act	NPC1 promoter act	SMN2 splice up	KinaseGlo FLuc
CCOC(=O)c1sc(=NC(=O)c2ccc(OC(C)C)cc2)n(C)c1C	5%	-3%	1%	-18%	-5%	0%
C#CCSc1nnc(-c2ccc(O)cc2)o1	?	?	?	27%	?	-6%
Cc1cc(N2CCN(C(=O)c3ccco3)CC2)c2ccccc2n1	-2%	5%	-3%	-3%	.	.
C=CCN(C(=O)Cc1cccs1)c1nc(-c2ccc(S(C)(=O)=O)cc2)cs1	0%	17µM*	?	?	.	.
Cc1o[nH]c(=O)c1CCC(N)C(=O)O (configuration not stated)	.	.	.	.	-6%	.
O=C(CCS(=O)(=O)c1cc2c3c(c1)CCN3C(=O)CC2)NCc1ccc(F)cc1	.	-1%	.	.	.	.
Cc1ccc(C)c(OCC(=O)N/N=C/c2c(C)nn(-c3ccccc3)c2Cl)c1	2%	3%	-2%	-2%	-9%	18%
CC(=O)Nc1ccc(C(=O)OCCc2ccccc2)cc1	?	12µM*	18%	17%	.	.
Cc1cccc(-c2noc(CN(C(C)C)S(=O)(=O)c3ccc(Br)cc3)n2)c1	.	-8%	.	.	-18%	.
O=C(O)COc1ccc(C(=O)c2ccccc2)cc1	0%	?	-6%	-2%	.	.
COc1cccc2cc(C(=O)NCCc3c(C)[nH]c4ccc(Br)cc34)c(=O)oc12	.	-6%	.	.	2%	.
COc1ccc(Nc2c3c(nc4ccc(NC(=O)c5cc(Cl)ccc5OC)cc24)CCCC3)cc1OC	.	9%	.	.	-107%	.
Cc1cc(N)n(-c2ccc3ccccc3c2)n1	?	17µM*	?	25%	?	-14%
COc1ccc2oc(C(=O)OCC(=O)N3CCCCC3C)c(C)c2c1 (configuration not stated)	10%	.	.	.	.	.
CC(C)COC(=O)c1ccc(NC(=O)C2C3CCC(C3)C2C(=O)O)cc1 (configuration not stated)	?	17µM*	1.1µM*	4µM*	21%	-3%
COc1ccccc1/C=C/C=N/n1c(-c2ccccn2)n[nH]c1=S	?	17µM*	?	18%	.	.
O=C(/C=C/c1ccccc1[N+](=O)[O-])Nc1ccccc1	?	6µM*	0.71µM*	2µM*	14µM*	-14%
Cc1ccc2nc(COc3cccc(NC(=O)COc4ccc(F)cc4)c3)cc(=O)n2c1	.	-10%	.	.	.	.
S=C(c1ccc(-c2ccc(Cl)cc2Cl)o1)N1CCCCC1	?	4.8µM*	2.8µM*	?	13µM*	3%
Cc1cccc(CNc2cc(-c3ccc(N(C)C)cc3)ncn2)c1	.	.	.	.	-12%	-3%
Cc1ccccc1NCc1nc2ccccc2n1C	4.1µM*	4.3µM*	2µM*	1.4µM*	.	.
COc1ccccc1CNC(=O)C(=O)NCC(c1cccs1)S(=O)(=O)c1ccccc1 (configuration not stated)	.	-9%	.	.	.	.
COc1ccc(/C=C/C(=O)N2CCOCC2)cc1OC	0%	-2%	7%	-3%	.	.
CC[C@H](C)[C@@H](NC(=O)O[C@@H]1C(=O)c2ccc(OC)cc2O[C@H]1c1ccc2c(c1)OCO2)C(=O)OC	.	.	.	.	14%	-1%
CC(C)c1ccc(/C=N/NC(=O)c2c(Cl)cnn2C)cc1	18µM*	0.67µM*	2.8µM*	3.2µM*	8.9µM*	-12%
O=C(Nc1nc(-c2ccc(F)cc2)cs1)C1CCCO1 (configuration not stated)	11%	12µM*	23%	18%	11%	-1%
